Bioassay records (PubChem BioAssay)
A selection: hits, their analogues and other compounds. The true share with any hit is near 5.1%.
S1P4 antagonist: blocks the human S1P4 receptor. O95977. S1P4-expressing cells, antagonist mode, reporter read-out. inhibition, % at 4.98 µM. 220,000 compounds, 0.26% hits; in the data active = inhibition above about 29%
S1P4 ag: activates the human S1P4 receptor; 220,000 compounds, 0.35% hits; O95977; activation, % at 4.98 µM; S1P4-expressing cell line, agonist reporter assay; AID 1509; in the data active = activation above about 11%
S1P3 antagonist: antagonists of human S1P3 receptor. Q99500. CHO S1P3 NFAT-BLA reporter, FRET fluorescence, antagonist mode. inhibition, % at 4.98 µM. 170,000 compounds, 0.27% hits. AID 485;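 active = inhibition above the plate cutoff, the mean inhibition of test wells on that plate plus 3 SD, cut at about 28% in these data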;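 note: cells challenged with S1P at its EC80 of 0.8 µM; blue over green emission ratio from cleaved BLA substrate after 4 h stimulation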
RAM network inh: yeast RAM network inhibition. inhibition, % at 50 µM. S. cerevisiae dse1pr::URA3 reporter, 5-FOA growth OD615, 2 d; analog-sensitive cbk1-as2 kinase mutant strain. 190,000 compounds, 1.8% hits;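 active = inhibition above a set limit, 3 SD over mean compound inhibition, cut at about 8.4% in these data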;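 note: inhibition rescues growth on 5-FOA so higher OD means more RAM inhibition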
ROMK mod: modulates human ROMK potassium channel activity; P48048; Tet-inducible ROMK, thallium flux fluorescence; actives lie on both sides; B-score at 10 µM; 130,000 compounds, 2% hits;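 active = signal ratio slope over the read window, or its plate-corrected B-score, at least 3 SD from the plate mean, either direction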;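 note: B-score of the F/F0 ratio slope over 7 to 12 s after thallium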
Target sequence (P48048 whole entry, looked up): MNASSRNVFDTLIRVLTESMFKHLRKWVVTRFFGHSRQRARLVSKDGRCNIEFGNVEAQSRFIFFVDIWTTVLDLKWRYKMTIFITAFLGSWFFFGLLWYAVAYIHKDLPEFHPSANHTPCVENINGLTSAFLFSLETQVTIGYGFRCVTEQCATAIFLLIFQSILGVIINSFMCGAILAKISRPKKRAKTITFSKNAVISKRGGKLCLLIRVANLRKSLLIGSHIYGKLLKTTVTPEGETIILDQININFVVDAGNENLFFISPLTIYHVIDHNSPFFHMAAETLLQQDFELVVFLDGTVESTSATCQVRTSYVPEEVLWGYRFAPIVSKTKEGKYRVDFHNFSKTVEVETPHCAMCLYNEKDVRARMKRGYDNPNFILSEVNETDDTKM
KCC2 mod: modulators of human KCC2 chloride dependent transport. KCC2 cells, thallium flux FluoZin-2 fluorescence. 190,000 compounds, 2.2% hits. AID 1456. B-score of Tl+ flux slope (higher = more flux/activation; lower = inhibition) at 10 µM;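 active = thallium flux slope and its plate-corrected score both differing from the plate sample mean at a set confidence after two filtering rounds, in either direction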;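 note: slope of fluorescence scaled to starting intensity during 10 to 20 s after thallium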
Large screens that a line does not name were inactive.

CC(=O)c1cccc(NC(=S)NC(=O)c2cccc(C)c2)c1	KCC2 mod 8.44 (no result: ROMK mod)
O=C(NC(=S)Nc1ccccn1)c1cc(-c2ccccc2)nc2ccccc12	KCC2 mod 22 (no result: ROMK mod)
O=C(OCc1ccc2c(c1)OCO2)c1ccc(S(=O)(=O)N2CCCC2)cc1	none
O=C(/C=C/c1ccccc1)NC(NC(=S)Nc1ccc(Cl)cc1)C(Cl)(Cl)Cl (centres undefined)	RAM network inh 10 (no result: S1P3 antagonist, KCC2 mod)
CC(=O)c1cccc(N(C(=O)Cn2nnc3ccccc32)C(C(=O)NCC2CCCO2)c2ccc(N3CCOCC3)cc2)c1 (centres undefined)	RAM network inh 11 (no result: ROMK mod)
COc1cc(C(O)c2nc3ccccc3s2)cc(OC)c1OC (centres undefined)	none (no result: RAM network inh, ROMK mod, KCC2 mod)
COc1ccc(N2CCN(c3oc(Cc4ccccc4)nc3C#N)CC2)cc1	RAM network inh 10.6 (no result: S1P3 antagonist, ROMK mod)
CCCn1c(N)cc(=O)n(C)c1=O	none
O=C(Nc1ccccc1Cc1ccccc1)c1ccccc1NS(=O)(=O)c1ccc(Cl)s1	ROMK mod -3.5, KCC2 mod -3.5
C/C(=N\Nc1ccc([N+](=O)[O-])cc1[N+](=O)[O-])C(C)(C)C(C(=O)O)C(=O)O	none (no result: ROMK mod)
CCOc1cccc(C(=O)NC(=S)Nc2ccc(N3CCCC3)cc2)c1	RAM network inh 10.5 (no result: S1P3 antagonist, ROMK mod, KCC2 mod)
COc1ccc(Cl)cc1NC(=O)COC(=O)c1cc(NS(=O)(=O)c2cccs2)ccc1O	RAM network inh 11
CCOC(=O)c1sc(=S)n(-c2ccccc2)c1SC	none (no result: S1P3 antagonist, ROMK mod)
CC(C)OC(=O)CC(=O)CSc1nc2c(c(-c3cccs3)c1C#N)CCC2	RAM network inh 10 (no result: ROMK mod)
CN(C)c1ccc(/C=C2\SC(=O)N(CC(O)Cn3c4ccccc4c4ccccc43)C2=O)cc1 (centres undefined)	none
N#Cc1nc(COc2ccc(Cl)cc2Cl)oc1N1CCN(c2ccccc2)CC1	none (no result: KCC2 mod)
O=C(c1cccs1)n1nc(-c2ccco2)nc1SCc1ccccc1	RAM network inh 10 (no result: S1P3 antagonist, KCC2 mod)
CCOC(=O)c1csc(NC(=O)c2cc(=O)c3ccccc3o2)n1	none
Cc1cc(CNC(=O)COc2ccc(F)cc2Cl)cc(C)c1O	RAM network inh 10
O=C(NC(=S)NCc1ccccc1)c1ccccc1[N+](=O)[O-]	none
COc1ccc(CC(=O)Nc2cccc(-c3ccc4nncn4n3)c2)cc1OC	none
CCCCC1=CC2=CC(=O)C(C)(OC(=O)c3cnc4ccccc4n3)C(=O)C2=CO1 (centres undefined)	none (no result: S1P4 antagonist, S1P4 ag, S1P3 antagonist, RAM network inh, ROMK mod)
O=C(OCc1ccc2c(c1)OCO2)c1cccc(S(=O)(=O)N2CCCCC2)c1	RAM network inh 8.6 (no result: S1P3 antagonist)
O=C(CCCN1C(=O)/C(=C/c2ccccc2Cl)SC1=S)NNC(=O)c1ccc(Cl)cc1Cl	none (no result: RAM network inh, ROMK mod)
N#CCCN(C(=O)COC(=O)c1ccc(CNS(=O)(=O)c2ccc(F)c(Cl)c2)cc1)c1ccc(F)cc1	RAM network inh 11.1
CCN(CC)C(=O)C1CCN(Cc2cccc(OCc3ccccc3)c2)CC1	ROMK mod -3.13
O=C(NNC(=S)Nc1ccccc1)c1cc(-c2cccnc2)nc2ccccc12	none
O=C(NCC1CCCO1)C(c1cccs1)N(Cc1cccs1)C(=O)c1ccc(-c2ccccc2)[nH]1 (centres undefined)	RAM network inh 8.4
COc1ccc(OC)c(-c2cc(C3CCN(C(=O)OC(C)(C)C)CC3)[nH]n2)c1	none
CSc1ccc(/C=C(\C(=O)O)c2ccc(S(=O)(=O)N3CCCCC3)s2)cc1	RAM network inh 10 (no result: ROMK mod)
CC(C)(CN1CCN(C(c2ccccc2)c2ccccc2)CC1)NS(=O)(=O)c1ccccc1	none (no result: RAM network inh)
Cc1nc2ncnn2c(N2CCN(C(c3ccccc3)c3ccccc3)CC2)c1C	none (no result: KCC2 mod)
CCCC(=O)Nc1cc(Cl)ccc1N1CCN(C(=O)CC)CC1	none
CCOc1ccccc1-c1nc(C(N)=O)c2[nH]c(=O)n(-c3ccccc3)c2n1	RAM network inh 9.7 (no result: KCC2 mod)
Cc1ccc(/C=N/NC(=O)c2cccs2)s1	none
O=C(NC(=S)Nc1ccc(C(F)(F)F)cc1)c1csnn1	ROMK mod 7.4, KCC2 mod 67
COc1ccc(/C=N/NC(=O)CCc2c(C)n[nH]c2C)cc1O	none (no result: S1P3 antagonist, KCC2 mod)
Oc1c(/C=C/C=C/C=Nc2ccccc2)sc(=S)n1Cc1ccccc1	none (no result: RAM network inh, ROMK mod)
O=C(CSc1nnnn1-c1ccccc1)Nc1nsc(-c2ccc(Cl)cc2)n1	none (no result: ROMK mod)
Cc1ccc(-n2c(C)cc(C(=O)NS(=O)(=O)c3ccc(C)cc3)c2C)cc1	RAM network inh 8.6 (no result: ROMK mod)
